According to paper PMC4552634, “A New Set of Chemical Starting Points with Plasmodium falciparum Transmission-Blocking Potential for Antimalarial Drug Discovery” (PLoS ONE, 2015):
Like-named read-outs stand apart in the source and are kept apart here. The campaign covered roughly 13,000 compounds. About 3,200 (25%) showed an effect of 50% or more. The list shows a part of the results.

Test system: P. falciparum stage V gametocytes
Design: BacTiter-Glo ATP luminescence viability of purified stage V gametocytes in 384-well plates, per cent inhibition versus DMSO
Conditions: 48 h, 5 µM, inhibitor

Row | Compound | % Inhibition [%] | % Inhibition (% Inhibition) [%]
1 | CN1CC[C@@H](Oc2cc(CNC(=O)c3ccc(-c4ccc(Cl)cc4)s3)ccc2C(F)(F)F)C1 [TCMDC-136151] | -38.31 | 
2 | O=C(/C=C/c1ccc(Cl)cc1)NC1CCC(CN2CCC(c3c[nH]c4ccccc34)CC2)CC1 (centres unmarked) [TCMDC-139701] |  | 108.5
3 | O=C(/C=C/c1ccc([N+](=O)[O-])cc1)NC1CCC(CN2CCC(c3c[nH]c4ccccc34)CC2)CC1 (centres unmarked) [TCMDC-139934] |  | 72.83
4 | N#Cc1c(Cl)cccc1Oc1ccc(S(=O)(=O)NC2CCC(CN3CCC(c4c[nH]c5ccccc45)CC3)CC2)cc1 (centres unmarked) [TCMDC-140167] |  | 10.9
5 | O=C(/C=C/c1ccc(Cl)c(Cl)c1)NCCCCCN1CCC(CCNC(=O)/C=C/c2ccccc2F)CC1 [TCMDC-140006] | -17.66 | 
6 | CCN(CCCN1CCCCC1)c1cc(C)nc(Nc2ccc(Oc3ccccc3)cc2)n1 [TCMDC-132426] | 49.81 | 
7 | O=c1cc(-c2ccc3ccccc3c2)[nH]c2ccccc12 [TCMDC-138937] | 4.967 | 
8 | COc1ccc(NC(=O)Nc2cccc(-c3ccncc3)c2)cc1N1CCN(C)CC1 [TCMDC-139111] | 12.5 | 
9 | CN1CCN(Cc2nc(-c3ccc4c(Nc5ccc(F)c(O)c5)ccnc4c3)cs2)CC1 [TCMDC-138439] | 95.29 | 
10 | COc1cc(NC(=O)c2cccc([N+](=O)[O-])c2)cc(S(=O)(=O)c2ccc(Cl)cc2)c1 [TCMDC-124901] | 21.63 | 
11 | O=C(/C=C/c1ccc([N+](=O)[O-])cc1)NC1CCC(CN2CCC(c3c[nH]c4ccccc34)CC2)CC1 (centres unmarked) [TCMDC-139950] |  | 23.65
12 | COc1ccc(C2CC(c3cccs3)=NN2C(=O)COc2cccc(C(C)=O)c2)cc1OC (centres unmarked) [TCMDC-125111] | -18.64 | 
13 | COc1cccc2cc(C(=O)N[C@@H](CC(C)C)C(=O)N[C@H](C=NNC(=O)OC(C)(C)C)CC(C)C)oc12 [TCMDC-136062] | 12.96 | 
14 | O=C(/C=C/c1ccc(Cl)c(Cl)c1)NCCCCCN1CC[C@H](NC(=O)c2sc3ccccc3c2Cl)C1 [TCMDC-139562] | 48.14 | 
15 | COc1ccc(CNCc2ccc(-c3ccc(-c4nc5ccccc5[nH]4)cc3)cc2)cc1.O=C(O)C(F)(F)F [TCMDC-132730] | 80.88 | 
16 | COc1ccc2ncc(Cl)c([C@@H](O)CN3CCC(NCc4cc5c(cn4)OCCO5)CC3)c2c1 [TCMDC-135470] | 13.81 | 
17 | O=C(O)C(F)(F)F.OCC1CCN(Cc2cccc(-c3ccc(-c4nc5cc(C(F)(F)F)ccc5[nH]4)s3)c2)CC1 [TCMDC-133126] | 5.885 | 
